Compound activity as filed in PubChem.
Marburg entry inh – blocks Marburg virus binding to or entry into cells | Potency, µM (highest dose often 37.8 µM), usual class: inhibitors | Marburg virus pseudotyped entry inhibition, cell reporter | AID 540276 | actives 1.8% (n = 300,000); calls by dose curve; tested in HEK293 cells
LASV entry inh – Lassa virus entry inhibition; Potency, µM (series often up to 37.9 µM), usual class: inhibitors; Lassa virus pseudotype entry inhibition, cell reporter; actives 1.2% (n = 300,000); calls by dose curve; tested in HEK293 cells; also: nearly all actives have a fitted effect of over 50% in size
HCMV antiviral – inhibitors of human cytomegalovirus; actives 4.5% (n = 410,000); HFF cells, HCMV-luciferase reporter, 72 h; stronger effect = lower value; activity change, negative = inhibition, % at 57.5 µM; in the data active = activity change below about -60%; inconclusive = no clear call, values can overlap the other calls; inactive = above about -39%
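Cell-based, HFFs, 1000 cells/well, 16 h 37C; cpds in DMSO + HCMV-luc, MOI 1 PFU/cell; 72 h 37C; OneGlo luminescence after 5 min RT; norm. to buffer vs Salinomycin 10uM.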
HCV inh – HCV inhibition; Huh7.5.1 HCVcc-Cre infection, luciferase reporter, 44 h; Potency, µM (top dose mostly 41.8 µM), most hits filed as inhibitors; actives 3.4% (n = 340,000); AID 651820; active = well fitted inhibition curve with a large enough effect; inconclusive = small, poorly fitted or top-dose-only effect, or another doubt; inactive = no such curve, though single readings can be large or run the other way
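Infectious HCV cell culture screen: compound-treated cells (1,000/well, pre-plated 4 h) are infected with HCVcc-Cre at roughly 0.5 moi and grown 44 h. Infection is quantified by luciferase signal after 15 min substrate incubation at room temperature.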
FMDV inh – foot and mouth disease virus antiviral activity; actives 1.2% (n = 410,000); FMDV antiviral cell-based qHTS; Potency, µM (doses to about 57.9 µM), actives largely listed as inhibitors; calls by dose curve; tested in HEK293T cells; also: read-out not given here; nearly all actives have a fitted effect of over 45% in size
Large screens that a line does not name were inactive; ! = a repeat was not active. Shown are actives, neighbours in structure and some others; about 7.9% of the full set was active somewhere.

Cc1nc2n(c(=O)c1CCN1CCC(c3noc4cc(F)ccc34)CC1)CCCC2	Marburg entry inh 11.2µM, HCV inh inconclusive (no result: LASV entry inh)
CCC(CN(C)C)Oc1cc(NCc2ccccc2)c2ncn(C(C)C)c2c1 (stereo not drawn)	HCV inh inconclusive (no result: Marburg entry inh, LASV entry inh, HCMV antiviral)
Cc1nc2ccccn2c1C(=O)N/N=C/c1ccc([N+](=O)[O-])o1	HCMV antiviral -74, HCV inh inconclusive (no result: Marburg entry inh, LASV entry inh)
CN(C)c1ccc(C(=O)/C=C/c2cccnc2)cc1	HCMV antiviral -67 (no result: Marburg entry inh, LASV entry inh)
Cc1ccc(C2=NCC(C)n3c2c2ccccc2[n+]3[O-])cc1 (stereo not drawn)	none (no result: Marburg entry inh, LASV entry inh, HCV inh, FMDV inh)
Cc1ccc2nc3c(cc(C(=O)NCc4ccccc4)c(=N)n3CCCn3ccnc3)c(=O)n2c1	none (no result: Marburg entry inh, LASV entry inh)
CCOC(=O)c1c(CC(C)C)csc1NC(=O)COC(=O)c1cc(OC)c(OC)cc1[N+](=O)[O-]	HCMV antiviral -71 (no result: LASV entry inh)
Cc1ccccc1OCC(=O)Nc1ccccc1C(=O)OCc1cc(=O)n2ccsc2n1	LASV entry inh inconclusive (no result: Marburg entry inh, HCV inh)
CCOC(=O)c1cccn1C1C(=O)N(Cc2ccc(C(F)(F)F)cc2)c2ccccc21 (stereo not drawn)	none (no result: Marburg entry inh, LASV entry inh, HCV inh, FMDV inh)
COc1ccc(-c2c(-c3ccc(O)cc3O)n[nH]c2C(F)(F)F)cc1	HCV inh inconclusive (no result: LASV entry inh)
O=C(CCCCn1c(=O)c2ccccc2n(Cc2ccc(Cl)cc2)c1=O)NCc1ccco1	Marburg entry inh inconclusive, LASV entry inh inconclusive, HCV inh 13µM!, FMDV inh inconclusive
Cc1ccc2cccc(NC(=O)COc3ccccc3Cl)c2n1	none (no result: HCV inh)
Nc1ncnc(N2CCc3ccccc32)c1[N+](=O)[O-]	HCMV antiviral -83
Cc1cccc(Cn2cc(S(=O)(=O)c3cccc(Cl)c3)c(=O)c3cc(F)c(N4CCOCC4)cc32)c1	none (no result: Marburg entry inh, HCV inh)
C=CC(C1=CC(=O)C(OC)=C(OC)C1=O)c1ccccc1 (stereo not drawn)	FMDV inh 25.1µM (no result: Marburg entry inh, LASV entry inh, HCMV antiviral, HCV inh)
COc1ccc(OC)c(C2C=C(c3ccc(C)c(C)c3)Nc3nnnn32)c1 (stereo not drawn)	Marburg entry inh inconclusive, LASV entry inh 5.01µM, HCV inh inconclusive
CC(=O)N=c1c(C#N)cc2c(=O)n3cccc(C)c3nc2n1Cc1ccco1	HCMV antiviral inconclusive, HCV inh 11µM (no result: Marburg entry inh, LASV entry inh)
CC(c1ccccc1)n1c(SCC(=O)N2CC(=O)Nc3ccccc32)nc2ccccc2c1=O (stereo not drawn)	Marburg entry inh inconclusive, LASV entry inh inconclusive, HCMV antiviral -81.4, HCV inh inconclusive, FMDV inh inconclusive
C=CCSc1nnc(C2CCCN(Cc3ccccc3O)C2)n1C (stereo not drawn)	none (no result: Marburg entry inh, LASV entry inh, HCMV antiviral, HCV inh)
CCOC(=O)c1c(NC(=O)CSc2ncnc3ccccc23)sc(C(C)=O)c1C	HCV inh 11.2µM, FMDV inh 25.1µM
Cc1ccccc1OCC(=O)Nc1ccccc1C(=O)OCc1cc(=O)n2c(C)csc2n1	HCMV antiviral -75, FMDV inh inconclusive (no result: Marburg entry inh, HCV inh)
NC(=O)c1ccccc1OCC(=O)N1CCC(Cc2ccccc2)CC1	HCMV antiviral -68, HCV inh 8.9µM, FMDV inh 32µM (no result: Marburg entry inh, LASV entry inh)
CSc1nc(N2CCN(c3ccccc3)CC2)cc(N2CCN(c3ccccc3)CC2)n1	HCV inh inconclusive
O=[N+]([O-])c1ccc(N2N=C(c3ccccc3)CC2c2ccccc2O)cc1 (stereo not drawn)	HCMV antiviral -63 (no result: Marburg entry inh, LASV entry inh, HCV inh, FMDV inh)
Cc1cc(C)cc(NC(=O)c2sc3nc[nH]c(=O)c3c2C)c1	none (no result: Marburg entry inh, HCV inh)
CCOc1cccc2sc(N(CCN(CC)CC)C(=O)c3ccco3)nc12	none (no result: Marburg entry inh, HCV inh)
COc1ccccc1-c1noc(-c2ccccc2C(=O)Nc2cccnc2)n1	HCV inh 11.2µM
COc1cc2ccccc2cc1C(=O)Nc1ccc(CN2CCOCC2)cc1	HCV inh 6.31µM (no result: LASV entry inh)
O=C(O)c1ccccc1C(=O)NCCc1ccc(Cl)cc1	none
COc1cccc(OC)c1OCCCCN1CCC(Cc2ccccc2)CC1	Marburg entry inh inconclusive, LASV entry inh inconclusive, HCV inh 11.2µM
c1ccc(CCCCc2ccncc2)cc1	Marburg entry inh inconclusive, HCMV antiviral -63
